Data reported in PubChem BioAssay AID1159554 (Broad Institute, 2015).
The campaign covered roughly 94,000 compounds. About 2,100 (2.2%) were called active. Cut-off read from the data, not from the text of the source: active = activity change below about -80%; inconclusive = no clear call, values can overlap the other calls; inactive = above that. The entries come from a sample that favours actives as a whole.

Assay: Dd2 malaria parasite growth inhibition – SYBR Green fluorescence, single dose replicates, primary screen (AID 1159554)
Details: P. falciparum Dd2 growth, 72 h, at 10 µM, hits give low values

Q: Which activity change does the source give for `Cc1noc(C)c1NC(=O)N(C)C[C@@H]1Oc2c(NC(=O)CCCCCC(=O)Nc3ccccc3N)cccc2C(=O)N([C@H](C)CO)C[C@@H]1C` here?
A: 20.3% (inactive)

Q: With `CO[C@@H]1CN(C)C(=O)c2cc(NS(=O)(=O)c3ccccc3)ccc2OC[C@@H](C)N(C(=O)NC(C)C)C[C@@H]1C` as the compound, how does the activity change read?
A: 20.8% (inactive)

Q: Which activity change does the source give for `COCCNC(=O)C[C@@H]1C[C@@H]2c3cc(NS(=O)(=O)c4ccccc4)ccc3O[C@@H]2[C@H](CO)O1` here?
A: 18.7% (inactive)

Q: For `C/C=C/c1cnc2c(c1)C(=O)N([C@@H](C)CO)C[C@H](C)[C@H](CN(C)C(=O)CN1CCOCC1)O2`, which activity change is on record?
A: -2.24% (inactive)

Q: With `C[C@@H]1CN([C@@H](C)CO)S(=O)(=O)c2ccc(/C=C/c3ccccc3)cc2O[C@H]1CN(C)Cc1cccnc1` as the compound, how does the activity change read?
A: -90.5% (active)

Q: For `Cc1noc(C)c1NC(=O)Nc1ccc2c(c1)CC(=O)N([C@@H](C)CO)C[C@@H](C)[C@H](CN(C)Cc1ccc(Oc3ccccc3)cc1)O2`, which activity change is on record?
A: -81.8% (active)

Q: With `CN1c2ccc(C#Cc3ccccc3F)cc2[C@@H]2[C@@H](CCN2C(=O)Cc2cccnc2)[C@H]1CO` as the compound, how does the activity change read?
A: -26.2% (inactive)

Q: For `O=C(C1CCCC1)N1[C@@H](CO)[C@@H](c2ccccc2)C12CN(Cc1ccc(F)cc1)C2`, which activity change is on record?
A: -28% (inactive)

Q: Which activity change does the source give for `C[C@H]1CN([C@@H](C)CO)S(=O)(=O)c2ccc(C#Cc3ccccc3)cc2O[C@@H]1CN(C)C(=O)C1CC1` here?
A: -86.3% (active)

Q: With `CCCN1C[C@@H](C)[C@@H](OC)CN(C)C(=O)c2ccc(NC(=O)c3ccc(F)cc3)cc2OC[C@@H]1C` as the compound, how does the activity change read?
A: -14.3% (inactive)

Q: With `CC(C)NC(=O)Nc1ccc2c(c1)C(=O)N([C@@H](C)CO)C[C@@H](C)[C@@H](CN(C)C(=O)Nc1ccc(C(F)(F)F)cc1)OCCCC[C@H](C)O2` as the compound, how does the activity change read?
A: -63.3% (inactive)

Q: For `COCCNC(=O)[C@H]1[C@H](CO)[C@H]2Cn3c(ccc(-c4ccccc4F)c3=O)[C@H]2N1C(=O)C1CCC1`, which activity change is on record?
A: -8.98% (inactive)

Q: Which activity change does the source give for `Cc1noc(C)c1S(=O)(=O)Nc1ccc2c(c1)C(=O)N([C@@H](C)CO)C[C@@H](C)[C@H](CN(C)S(=O)(=O)c1ccc(Cl)cc1)OCCCC[C@H](C)O2` here?
A: -80.6% (active)

Q: For `C[C@@H]1CCCCO[C@H](CN(C)C(=O)NC2CCCCC2)[C@H](C)CN([C@@H](C)CO)C(=O)c2cc(NC(=O)Nc3ccc(F)cc3)ccc2O1`, which activity change is on record?
A: -11.4% (inactive)

Q: With `C[C@@H]1CN([C@@H](C)CO)S(=O)(=O)c2ccc(/C=C/c3ccccc3)cc2O[C@H]1CN(C)C(=O)C1CC1` as the compound, how does the activity change read?
A: -88.7% (active)

Q: With `C/C=C/c1ccc([C@@H]2[C@H](CO)N(S(=O)(=O)Cc3ccccc3)C23CN(C(=O)C2CCOCC2)C3)cc1` as the compound, how does the activity change read?
A: -52% (inactive)

Q: For `CCC(=O)N(C)C[C@H]1Oc2cc(-c3cccc(C#N)c3)ccc2S(=O)(=O)N([C@@H](C)CO)C[C@@H]1C`, which activity change is on record?
A: 7.55% (inactive)

Q: For `COc1cccc(-c2ccc3n(c2=O)C[C@H]2[C@H](CO)[C@@H](C(=O)NC4CCCC4)[C@@H]3N2C)c1`, which activity change is on record?
A: 2.57% (inactive)

Q: For `O=C(C1CCCC1)N1[C@H](CO)[C@H]2c3ccccc3N(S(=O)(=O)c3ccccc3)C[C@H]21`, which activity change is on record?
A: -20% (inactive)

Q: Which activity change does the source give for `COc1cccc(NC(=O)C[C@@H]2CC[C@@H]3[C@H](COc4ccc(NC(=O)C5CCOCC5)cc4C(=O)N3C)O2)c1` here?
A: 11.1% (inactive)

Q: With `C[C@H]1CN([C@@H](C)CO)C(=O)Cc2cc(NS(=O)(=O)c3ccccc3)ccc2O[C@H]1CN(C)Cc1ccc(C(=O)Nc2ccccc2N)cc1` as the compound, how does the activity change read?
A: -77.2% (inactive)

Q: Which activity change does the source give for `C[C@H]1CN([C@@H](C)CO)C(=O)c2c(c3ccccc3n2C)-c2ccccc2CO[C@@H]1CN(C)Cc1ccc2c(c1)OCCN2C` here?
A: -31.4% (inactive)

Q: With `CO[C@H]1CN(C)C(=O)c2ccc(NC(=O)Nc3ccc4c(c3)OCO4)cc2OC[C@H](C)NC[C@H]1C` as the compound, how does the activity change read?
A: 0.516% (inactive)

Q: With `Cc1ccc(S(=O)(=O)Nc2ccc3c(c2)CC(=O)N([C@@H](C)CO)C[C@H](C)[C@H](CN(C)Cc2ccccc2)O3)cc1` as the compound, how does the activity change read?
A: -4.27% (inactive)

Q: With `Cc1ccc(S(=O)(=O)N(C)C[C@@H]2Oc3cc(C4=CCCC4)ccc3S(=O)(=O)N([C@@H](C)CO)C[C@@H]2C)cc1` as the compound, how does the activity change read?
A: -71.1% (inactive)

Q: Which activity change does the source give for `Cc1ccc(S(=O)(=O)Nc2ccc3c(c2)C(=O)N([C@H](C)CO)C[C@@H](C)[C@@H](CN(C)C)OCCCC[C@@H](C)O3)cc1` here?
A: -28.5% (inactive)

Q: For `CN1CCN(C(=O)C[C@H]2CC[C@H]3[C@@H](COc4ccc(NC(=O)C5CCC5)cc4C(=O)N3C)O2)CC1`, which activity change is on record?
A: -19.8% (inactive)

Q: With `O=C(C[C@@H]1CC[C@H]2[C@@H](COC[C@H](O)CN2S(=O)(=O)c2ccccc2)O1)NCCN1CCCC1` as the compound, how does the activity change read?
A: -4.83% (inactive)

Q: For `O=C(C[C@H]1CC[C@H]2NC[C@@H](O)COC[C@@H]2O1)NCCN1CCCC1`, which activity change is on record?
A: 9.89% (inactive)

Q: With `COc1ccc(-c2ccc3c(c2)O[C@H](CN(C)Cc2ccccc2C(=O)O)[C@H](C)CN([C@@H](C)CO)S3(=O)=O)cc1` as the compound, how does the activity change read?
A: -14.1% (inactive)

Q: With `C/C=C/c1ccc([C@@H]2[C@H](CO)N(CC3CCCC3)C23CN(C(=O)CC)C3)cc1` as the compound, how does the activity change read?
A: -53.8% (inactive)

Q: With `CCCC(=O)N1CC2(CN(C(=O)NC(C)C)C2)c2c([nH]c3cc(OC)ccc23)[C@@H]1CO` as the compound, how does the activity change read?
A: 16.5% (inactive)

Q: With `C[C@H](CO)N1C[C@H](C)[C@H](CN(C)C(=O)C2CCCCC2)Oc2ncc(C#Cc3cccc(F)c3)cc2C1=O` as the compound, how does the activity change read?
A: -86.4% (active)

Q: For `C[C@H]1CCCCO[C@@H](CN(C)Cc2ccc(C(F)(F)F)cc2)[C@@H](C)CN([C@@H](C)CO)C(=O)c2cc(NC(=O)Nc3ccccc3)ccc2O1`, which activity change is on record?
A: -74.7% (inactive)

Q: With `COCC(=O)N1C[C@@H](C)[C@H](OC)CN(C)C(=O)c2ccc(NC(=O)c3ccc(F)cc3)cc2OC[C@H]1C` as the compound, how does the activity change read?
A: 12.6% (inactive)

Q: Which activity change does the source give for `CCC(=O)Nc1ccc2c(c1)C(=O)N(C)C[C@H](OC)[C@H](C)CN(C(=O)c1ccccn1)[C@@H](C)CO2` here?
A: 15.8% (inactive)

Q: For `O=C(C1CCCCC1)N1[C@H](CO)[C@@H](c2ccccc2)C12CN(Cc1cccc(Cl)c1)C2`, which activity change is on record?
A: -90.7% (active)

Q: With `C[C@H]1CCCCO[C@@H](CN(C)C(=O)c2ccccc2)[C@@H](C)CN([C@@H](C)CO)C(=O)c2cc(NS(=O)(=O)c3cccs3)ccc2O1` as the compound, how does the activity change read?
A: -57.2% (inactive)

Q: Which activity change does the source give for `COc1ccc2c3c([nH]c2c1)[C@@H](CO)N(C(C)=O)CC31CN(C(=O)Nc2ccc(F)cc2)C1` here?
A: -0.229% (inactive)
